Screening data: PubChem BioAssay, National Center for Advancing Translational Sciences (NCATS)
HCV inhibitor – inhibitors of hepatitis C virus infection; Huh7.5.1 HCVcc-Cre infection, luciferase reporter, 44 h; Potency, µM (titrated, usually from 41.8 µM), actives largely listed as inhibitors; 3.4% of 340,000 active; active means well fitted inhibition curve with a large enough effect; inconclusive means small, poorly fitted or top-dose-only effect, or another doubt; inactive means no such curve, though single readings can be large or run the other way
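Compounds are dispensed onto cells plated 4 h earlier at 1,000 per well, with HCVcc-Cre virus (about 0.5 moi) added next. Following 44 h of culture, luminescent signal is measured for 15 sec after 15 min with substrate at room temperature.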
MARV entry inh – inhibitors of Marburg virus binding or cell entry; 1.8% of 300,000 active; Potency, µM (doses to about 37.8 µM), actives largely listed as inhibitors; Marburg virus pseudotyped entry inhibition, cell reporter; calls by dose curve; tested in HEK293 cells
FMDV inh – antivirals against foot and mouth disease virus; FMDV antiviral cell-based qHTS; Potency, µM (series often up to 57.9 µM), usual class: inhibitors; 1.2% of 410,000 active; calls by dose curve; tested in HEK293T cells; further: read-out not given here; nearly all actives have a fitted effect of over 45% in size
HCMV antiviral – inhibitors of human cytomegalovirus | AID 1259415 | HFF cells, HCMV-luciferase reporter, 72 h; active compounds read low | 4.5% of 410,000 active | activity change, negative = inhibition, % at 57.5 µM; in the data active means activity change below about -60%; inconclusive means no clear call, values can overlap the other calls; inactive means above about -39%
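Compounds were evaluated in HFFs infected with an HCMV luciferase reporter virus (MOI 1 PFU/cell). Luciferase in lysates collected 72 h post infection served as the replication measure.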
Lassa entry inh – Lassa virus entry inhibition; 1.2% of 300,000 active; Potency, µM (series often up to 37.9 µM), usual class: inhibitors; Lassa virus pseudotype entry inhibition, cell reporter; AID 540256; calls by dose curve; tested in HEK293 cells; further: nearly all actives have a fitted effect of over 50% in size
Hits are given with their value; i = inactive; ? = inconclusive; nt = no result given; ! = not active in a repeat. In the library only some 7.9% were active in any assay of this set; here they are far more common.

SMILES | HCV inhibitor | MARV entry inh | FMDV inh | HCMV antiviral | Lassa entry inh
CC1CCCCN1CCCNC(=O)c1[nH]c2ccccc2c1Sc1ccc(Cl)cc1 (centres undefined) | nt | i | i | i | i
Cc1cc(C)n(CCC(=O)N/N=C/c2ccc(O)cc2O)n1 | ? | 13µM | i | i | ?
CCOC(=O)CSCC(=O)N1N=C(c2cccs2)CC1c1ccc(F)cc1 (centres undefined) | i | i | i | ? | i
Cc1ccnc(NC(=O)CCCc2ccccc2)c1 | i | ? | i | i | i
O=C(CCN1C(=O)/C(=C\c2ccccc2)SC1=S)NNC(=O)c1ccncc1 | i | nt | i | i | nt
CC[C@]12c3[nH]c4ccccc4c3CCN1C(=O)C(CC(=O)NCc1ccco1)C[C@@H]2C(=O)N1CCN(C(=O)C2CC2)CC1 (some centres undefined) | 0.79µM | nt | i | i | nt
O=c1c2ccccc2nc(COc2ccccc2)n1/N=C/c1ccc(O)cc1O | ? | nt | i | -95.9 | nt
Cc1ccccc1Cc1nc2cccnc2n1C1CCN(C(=O)CC2NC(=O)c3ccccc32)CC1 (centres undefined) | nt | nt | i | nt | nt
O=C(Nc1cccc(S(=O)(=O)N2CCCCC2)c1)c1ccc([N+](=O)[O-])o1 | ? | nt | i | i | nt
CCOC(=O)c1cc(OC)c2cccc(CN3CCC(C)(C(=O)NCCOC)C3)c2c1 (centres undefined) | nt | nt | i | nt | nt
O=C(NNC1=Nc2ccccc2SC1)c1ccccc1F | 14µM | ? | i | -86 | ?
COC(=O)C1=C(C(=O)OC)[C@@H]2N(C)c3ccccc3[C@@]23C[C@@H](CO)N(C(=O)NC2CCCCC2)C3=N1 | nt | i | nt | nt | nt
CCOc1ccccc1N1CCN(C(=O)C2c3ccccc3Oc3ccccc32)CC1 | ? | ? | i | i | 7.08µM
Cc1onc(-c2ccccc2)c1C(=O)NCc1ccc(Cl)cc1 | i | nt | i | ? | nt
COCCN(C(=O)COC(=O)CCc1ccccc1)c1c(N)n(Cc2ccccc2)c(=O)[nH]c1=O | i | i | i | i | i
Cc1ccc(S(=O)(=O)CCC(=O)Nc2ccccc2Cl)cc1 | i | nt | i | i | nt
c1ccc(-c2nc(NCc3ccco3)c3ccccc3n2)nc1 | ? | ? | ? | -102 | ?
COc1ccc(S(=O)(=O)Nc2cccc3c2O[C@H](CN(C)Cc2ccncc2)[C@@H](C)CN([C@H](C)CO)C3=O)cc1 | i | nt | i | i | nt
CCCCN(Cc1ccco1)C(=O)c1cc2c(=O)[nH]c3ccc(C)cc3c2s1 | ? | nt | i | ? | nt
C=CCc1cc(C)ccc1OCCn1ccnc1 | i | i | i | i | i
c1ccc2c(C3=NNC(=NC4CCCCC4)SC3)c[nH]c2c1 | i | i | i | i | i
COC(=O)[C@H]1[C@H](CO)[C@H]2Cn3c(ccc(Br)c3=O)[C@H]2N1Cc1ccc2c(c1)OCO2 | nt | nt | nt | i | nt
CC(=O)c1ccc(NC(=O)C2CCN(S(=O)(=O)c3ccc4c(c3)N(C(C)=O)CCO4)CC2)cc1 | i | i | i | i | i
Cc1c(O)ccc2c(CN3CCN(C/C=C/c4ccccc4)CC3)cc(=O)oc12 | 11µM | 8.9µM | ? | -60 | ?
CN1C(=O)C(CC(=O)Nc2ccc(F)cc2)N(CCCc2ccccc2)C1=S (centres undefined) | i | 11µM | ? | ? | ?
SMILES | HCV inhibitor | MARV entry inh | FMDV inh | HCMV antiviral | Lassa entry inh
NC(=O)c1ccc(NC(=O)C2CCCO2)cc1 (centres undefined) | i | i | i | i | i
COCCCn1c(-c2cccc(Cl)c2)nc2c1c(=O)[nH]c(=O)n2Cc1ccccc1 | i | i | i | i | ?
Clc1nc(-c2ccccc2)cc(-c2ccccc2)n1 | ? | ? | i | i | i
COc1ccccc1N1CCN(C(=O)c2cc3sccc3n2C)CC1 | ? | ? | i | -76.3 | ?
O=C(NCc1ccccc1)C1Cc2c(-c3cccc(F)c3)ccnc2O1 (centres undefined) | nt | nt | i | -69.0 | nt
COCC(C)NCc1cc2ccc(OC)cc2nc1N1CCN(c2ccc(F)cc2)CC1 (centres undefined) | nt | nt | i | nt | nt
Cc1ccc(CNC(=O)Cn2c(=O)n(Cc3ccc(F)cc3)c(=O)c3sc4ccccc4c32)cc1 | nt | i | i | -64.6 | i
CCC(C)NC(=O)C1=CCN(S(=O)(=O)c2ccc(C)cc2)CC1 (centres undefined) | i | nt | i | i | nt
COCCn1c(=O)[nH]c(=O)c2c1nc(-c1ccc(-c3ccc(Cl)cc3[N+](=O)[O-])o1)n2Cc1ccccc1 | 10µM | ? | ? | i | 10µM
C=CCn1c(C)cc(C(=O)Cn2ncc(Cl)c(Cl)c2=O)c1C | 13µM | ? | ? | -98 | ?
Clc1ccc2nc(C3CCN(Cc4ccccc4)CC3)[nH]c2c1 | ? | ? | i | i | ?
Cc1noc2ncnc(Sc3ccccc3Cl)c12 | ? | i | 39.8µM | -78.8 | ?
COCC(=O)Nc1cc(C(=O)NC2Cc3ccccc3C2)cc2nc(-c3cccnc3)n(C)c12 | nt | nt | i | nt | nt
